The values below come from PubChem BioAssay (NCATS).

Each structure is given as a SMILES string. A number with no mark means an inactive call. Records with an inconclusive call do not appear. For some assays here: Potency and affinity values are given separately. Activity calls are given as the source filed them.

Test [1] can be described thus: Immunotoxin (HA22) sensitization/mitigation study. Vehicle arm (PBS) (AID 1159510). Also: potency is read from the fitted curve at half-maximal effect.
Test [2] is described as follows: qHTS Assay for Identifying Gametocytocidal Compounds (AID 743244; active = well fitted curve in the direction sought with a large enough effect; also: potency is read from the fitted curve at half-maximal effect;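 as to max response: % is scaled to controls: 0 for no effect and ±100 for the full control effect; actives lower the fluorescent signal which means gametocytes are killed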). Particulars: P. falciparum 3D7 stage III-V gametocytes, alamarBlue, 72 h; max response: active compounds read low. The procedure, abridged: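 P. falciparum 3D7 stage III–V gametocytes (20,000 cells/well) were exposed to compounds for 72 h at 37 °C, 5% CO2. AlamarBlue was then added for 24 h; decreased resorufin fluorescence (Ex 525/Em 598 nm) indicated loss of viability.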
On the technique in general: Quantitative high-throughput screening tests each substance at several concentrations.

The conditions of test [3]: Ebola virus entry assay, green channel fluorescence.
The conditions of test [4]: Ebola virus entry assay, reporter ratio channel; Channel type: primary.
For test [5] the following is noted: Ebola virus entry assay, blue channel (ratio component).
For test [6] the following is noted: Ebola virus entry assay, blue channel fluorescence.
The conditions of test [7]: Ebola virus entry reporter assay, green channel fluorescence. Background: In a reporter assay the amount or activity of a reporter protein is the signal.
For test [8] the following is noted: Ebola virus entry cell assay, ratio channel.

For the compound `CCC(=C(c1ccccc1)c1ccc(OCCN(C)C)cc1)c1ccccc1`, the Potency in test [1] was 23.5 µM (active).
As for `COc1cc2nccc(Oc3ccc(NC(=O)C4(C(=O)Nc5ccc(F)cc5)CC4)cc3)c2cc1OC`, in test [1], the Potency was 20.9 µM (active).
Take `CC(C)(C)NC[C@H](O)c1ccc(O)cc1Cl`: the max response in test [2] is 2.84%. Besides, the call in test [3], in test [4] and in test [5] was inactive.
In the case of `Cn1c2cc(S(C)=O)sc2c2cnn(Cc3cccc(N)c3)c(=O)c21` (centres undefined), in test [1], the Potency entry is “inactive”.
Consider `CC[C@@H]1C(=O)N(C)c2cnc(Nc3ccc(C(=O)NC4CCN(C)CC4)cc3OC)nc2N1C1CCCC1`, for which the Potency in test [1] is 0.0066 µM (active).
Regarding `Cc1ccc(Cl)c(O)c1`, the max response in test [2] is -0.773%. The outcome in test [3], in test [4] and in test [5] was inactive.
Consider `O=C(O)c1ccc(-c2c[nH]c3ccc(-c4ccccc4)cc23)cc1C1CCCC1`, for which, in test [1], the Potency entry was “inactive”.
As to `NC(=O)c1c(OCc2c(F)cc(Br)cc2F)nsc1NC(=O)NCCCCN1CCCC1`, the Potency in test [1] was 23.5 µM (active).
Same read-out and setting: then `CN(C)c1ccc(Nc2nc(N)n(C(=O)c3c(F)cccc3F)n2)cc1`, with 20.9 µM (active).
On to `Cc1cc(C(=O)NNCc2ccccc2)no1`, for which the compound was called inactive in test [6], in test [7] and in test [8].
Consider `S=C(SSC(=S)N1CCCCC1)N1CCCCC1`, for which the Potency in test [2] is 0.148 µM (active). The result in test [3], in test [4] and in test [5] was inactive.
Regarding `Cc1cccc(-c2[nH]c(C(C)(C)C)nc2-c2ccc3nccnc3c2)n1`, the Potency result in test [1] was “inactive”.
Same read-out and setting: then `Cc1cnc(-c2cnc(NCCNc3ccc(C#N)cn3)nc2-c2ccc(Cl)cc2Cl)[nH]1`, with 0.935 µM (active).
With `O=C(O)COc1ccccc1`, the max response in test [2] is -2.31%. Besides, the compound was classed as inactive in test [3], in test [4] and in test [5].
For `COc1ccc(CCN2CCN(CCCc3ccccc3)CC2)cc1OC`, the Potency in test [1] is 23.5 µM (active).
